Bioassay records (PubChem BioAssay)
Sampled rows, rich in hits. Any-hit rate of the full collection: about 4.8%.
APP transl inh = inhibitors of APP translation via 5'UTR reporter, primary screen, APP 5'UTR luciferase, SH-SY5Y cells | AID 1285, 2008 | inhibition, % at 2 µM | actives 0.82% (n = 190,000) | SH-SY5Y APP 5'UTR-luciferase reporter, luminescence;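 active = inhibition above a set limit, derived from the sample mean plus 3 SD, cut at about 45% in these data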
Hsp70 act = Hsp70 transcriptional activators, primary screen, cell-based, HeLa, Hsp70 promoter luciferase, luminescence, 10 µM; actives 0.04% (n = 200,000); AID 1203, 2008; activation, % at 10 µM; HeLa Hsp70 promoter luciferase reporter; scaled: vehicle 0, proteasome-inhibitor control 100%;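 active = activation above the mean across all tested compounds plus 3 SD, cutoff set per campaign, cut at about 5.5% in these data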;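 also: 100% = MG132 at 30 µM as the positive control and 0% = DMSO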
Wee1 degr inh = Wee1 degradation inhibitors, primary screen, cell-based, HeLa, Wee1K328M-luciferase, luminescence | Wee1-like protein kinase (Homo sapiens), P30291 | AID 1321, 2008 | HeLa Luc-Wee1K328M stability; 100% = proteasome inhibitor MG132 effect | reporter increase, % at 5 µM | actives 1.2% (n = 220,000);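 active = activation above the mean of all tested compounds plus 3 SD, set per screening run, cut at about 8.8% in these data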;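 also: cells exposed to compound for 20 h before luminescence read; 0% = DMSO alone and 100% = MG132 at 30 µM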
APP 5'UTR act = activators of APP 5'UTR luciferase reporter, primary screen, SH-SY5Y cells; activation, % at 2 µM; AID 1276, 2008; actives 1% (n = 190,000); SH-SY5Y APP 5'UTR luciferase reporter, luminescence; zero percent = DMSO vehicle wells;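 active = activation above a set limit, based on mean plus 3 SD of controls, cut at about 140% in these data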
STAT1 act = STAT1 signaling activators, primary screen, cell-based, HTS, luciferase reporter; NIH 3T3 STAT1-luciferase reporter, IFN-gamma, luminescence; 100% = IFN-gamma alone, no compound; activation (% of control), % at 5.5 µM; actives 2.6% (n = 200,000); AID 932, 2007;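 active = activation above the screen-wide mean activation plus 3 SD, cut at about 130% in these data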;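 also: raw ratio to IFN-gamma control signal so 100% means no change and 0% no light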
NF-kB expr up = activators of NF-kB expression in neurons, primary screen, cell-based, HTS; human neuronal cells, NF-kB reporter expression; active compounds read high; fold change at 12.5 µM; AID 1239, 2008; actives 1.6% (n = 190,000); in the data active = fold change above about 3.3
* = called active by the depositor; . = no result given; ! = not active in a repeat.

SMILES | APP transl inh | Hsp70 act | Wee1 degr inh | APP 5'UTR act | STAT1 act | NF-kB expr up
COc1ccc(C(NC(C)=O)c2cc(Cl)c3cccnc3c2O)cc1OC (centres undefined) | 50* | 0 | 2 | -50 | 97 | 1.3
N#Cc1ccc(CSC2=NCCN2)cc1 | -2 | 0 | 9.8* | 2 | 122 | 1.1
Oc1ccc2ccccc2c1N=Nc1ccc(F)cc1 | . | . | 22*! | . | . | .
CCNCc1ccc(OCc2ccccc2F)c(OC)c1 | -9 | 0 | 2 | 9 | 104 | 1.7
O=C(CC1Nc2ccccc2NC1=O)NCCc1ccccc1 (centres undefined) | 0 | 0 | -1 | 0 | 109 | 1.1
O=C(Nc1nnc(-c2ccncc2)s1)C1CCCO1 (centres undefined) | -12 | 0 | 0 | 12 | 105 | 1.2
Cc1ccc(-c2nnc(CSc3nc4cc5c(cc4cc3C)OCO5)o2)cc1 | -15 | 0 | -2 | 15 | 102 | 4*
COc1cccc(NC(=O)CN2CCN(S(=O)(=O)c3ccc(C(C)C)cc3)CC2)c1 | 2 | 0 | -2 | -2 | 94 | 1
COC(=O)C1=C(C)Nc2nnnn2C1c1ccccc1Cl (centres undefined) | 28 | 0 | -4 | -28 | 94 | 1.3
O=C(Nc1ccc([N+](=O)[O-])cc1)c1ccccc1F | -62 | 0 | 1 | 62 | 138* | 2.5
CCC1(C)Cc2c(sc3c2c2ncnn2c2nnc(SCC(=O)NCc4ccco4)n32)CO1 (centres undefined) | 12 | 0 | 2 | -12 | 101 | 1.2
Cc1ccc(-c2csc(NC(=O)c3ccno3)n2)cc1 | -13 | 0 | 1 | 13 | 131* | 1.4
Cc1cc(C(=O)CN2CCC(C)CC2)c(C)n1-c1ccccc1F | -132 | 0 | -3 | 132 | 135* | 0.31
CCC1=Nc2cc(C(=O)NCc3ccco3)ccc2Sc2ccc(C)cc21 | 94* | 0 | 2 | -94 | 96 | 2.7
Cc1ccc(NC(=O)C(c2ccc(Cl)cc2Cl)N2CCCC2)cc1 (centres undefined) | -27 | 0 | -3 | 27 | 107 | 0.88
O=C(Nc1nnc(-c2ccco2)s1)C1CC1 | -16 | 0 | 3 | 16 | 125 | 2
Cc1ccc(CNC(=O)CNC(=S)N(Cc2ccccc2)Cc2cccnc2)cc1 | 5 | 0 | 1 | -5 | 96 | 1
CCOC(=O)N1CCN(C(c2ccc(C(C)C)cc2)c2sc3nc(C)nn3c2O)CC1 (centres undefined) | -6 | 0 | 0 | 6 | 83 | 0.99
CC(=O)Nc1nc2cc3c(cc2s1)OCO3 | -57 | 0 | 0 | 57 | 115 | 2.2
O=C(Nc1cc(Cl)cc(Cl)c1)C(NCCO)c1ccccc1 (centres undefined) | 0 | 0 | 0 | 0 | 91 | 1.2
Cc1ccc(/C=N/NC(=O)Nc2ccccc2)o1 | -107 | 0 | 2 | 107 | 148* | 1.2
Cc1c(C(=O)NCC2CCCO2)oc2ccc(S(=O)(=O)N3CCCC3)cc12 (centres undefined) | 7 | 0 | 0 | -7 | 106 | 0.37
CCOC(=O)c1sc2cccc(F)c2c1N | 7 | 0 | 33* | -7 | 108 | 1.2
Nc1nc(Nc2ccccc2)nc(NCc2ccccc2)c1[N+](=O)[O-] | . | . | -3 | . | . | .
O=C(NCCCN1CCOCC1)C(=O)N/N=C/c1ccccc1Cl | . | . | 1 | . | . | .
C/C=C/COC(=O)c1[nH]c2c(c1C)C(=O)CC(c1ccco1)C2 (centres undefined) | 95* | 1 | 0 | -95 | 87 | 1.9
Brc1ccc(-c2cnc(-c3cccs3)o2)cc1 | -88 | 0 | 1 | 89 | 143* | 2.7
O=C1CCCC2=C1C(c1ccc(O)cc1)c1c(ccc3ccccc13)N2 (centres undefined) | -203 | 0 | 1 | 202* | 100 | 0.89
Clc1ccsc1-c1csc(-c2cccnc2)n1 | -28 | 0 | -1 | 27 | 129* | 2.4
CCC(c1nnnn1Cc1ccc(OC)cc1)N(CCCO)Cc1cc2cc3c(cc2[nH]c1=O)OCO3 (centres undefined) | 10 | 0 | 9.2* | -10 | 101 | 0.96
